Drawing on PubChem BioAssay (Tox21), this text covers Potency for 40 molecules.

Where “and” joins values, the source holds several entries; their conditions need not be identical. Identical values can stand only once. Results filed as inconclusive are left out. A call without a number means that no potency is given here. Calls of active or inactive are those of the source. Calls follow the shape of the dose curve; as a rule, active = well fitted cell-killing curve with a large enough effect in the repeat runs; inconclusive = weak or mixed curves; inactive = flat fitted curve, though single readings scatter.
Potency is read from the fitted curve at half-maximal effect.

The experiment in a line: qHTS assay to identify small molecule antagonists of the estrogen receptor beta (ER-beta) signaling pathway - cell viability counter screen (AID 1259382). Also: nearly all actives have a fitted effect of over 55% in size. Particulars: ER-beta-UAS-bla HEK293T viability, CellTiter-Glo luminescence, 16 h; series mostly up to 92.4 µM. The source says: U.S. Tox21 Program National Center for Advancing Translational Sciences [NCATS] NIH Chemical Genomics Center [NCGC] U.S. Environmental Protection Agency [EPA] National Institutes of Environmental Health Sciences [NIEHS] National Toxicology Program [NTP] U.S. Food and Drug Administration [FDA] Tox21 Assay Overview: Estrogen receptor (ER), a nuclear hormone receptor, plays an important role in development, metabolic homeostasis and reproduction. Two subtypes of ER, ER-alpha and ER-beta, have similar expression patterns with some uniqueness in both types. Endocrine disrupting chemicals (EDCs) and their interactions with steroid hormone receptors like ER causes disruption of normal endocrine function. To identify the compounds that inhibit ER signaling, an ER-beta-UAS-bla GripTite cell line (Life Technologies, Madison, WI, USA) containing a beta-lactamase reporter gene under the control of an UAS response element was used to screen Tox21 10K compound library. The cytotoxicity of the Tox21 compound library against the ER-beta-bla cell line was tested in parallel by measuring the cell viability using CellTiter-Glo assay in the same wells.
Tox21 Assay Protocol Summary: ER-beta-UAS-bla HEK293T cells were dispensed at 2,000 cells/4 uL of assay medium containing 2% charcoal stripped FBS per well into black wall/clear-bottom 1536-well plates using a Multidrop Combi (ThermoFisher Scientific, Waltham, MA) dispenser. After the assay plates were incubated at a 37C and 5% CO2 for 6 hr, 23 nL of compounds dissolved in DMSO, positive controls or DMSO only was transferred to the assay plate by a Pintool station (Kalypsys, San Diego, CA), followed by addition of 1 uL (1nM as final concentration) of 17-beta-estradiol (E2) in assay medium using a Flying Reagent Dispenser (FRD, Aurora Discovery, San Diego, CA). The plates were incubated at 37C and 5% CO2 for 16 hr. Then 1 uL of LiveBLAzer B/G FRET substrate was added using a Flying Reagent Dispenser, the plates were incubated at room temperature for 2 hours, and fluorescence intensity was measured by an Envision plate reader (PerkinElmer, Shelton, CT). For cell viability readout that measures cytotoxicity, 4 uL/well of CellTiter-Glo reagent was added into the assay plates using a FRD. After 30 min incubation at room temperature, the luminescence intensity in the plates was measured using a ViewLux (PerkinElmer) plate reader.
On the technique in general: Quantitative high-throughput screening tests each substance at several concentrations.
As for `S=c1nccc[nH]1`, the Potency result is “inactive”.
To `CCc1ccc(Br)cc1` belongs “inactive”.
The result for `CCN(CC)C(=O)c1cc(S(=O)(=O)Cc2ccccc2)c(N2CCC(c3ccccc3)CC2)cc1N(CC)CCN(C)C` reads 19.1 µM (active).
To `[Cl][Pt-2]([Cl])([Cl])[Cl]` belongs “inactive”.
On to `CC(N=C(NC#N)Nc1ccncc1)C(C)(C)C` (stereo not given), for which the Potency result is “inactive”.
To `c1ccc(SSc2ccccc2)cc1` belongs “inactive”.
To `CC(=O)[C@H]1CC[C@H]2[C@@H]3CCC4=CC(=O)CC[C@]4(C)[C@H]3CC[C@]12C` belongs 54.2 µM (active) and 61.1 µM (active); to `c1ccc(C(O[C@@H]2CCCN(CCc3ccc4c(c3)OCO4)C2)c2ccccc2)cc1`, “inactive”; to `CCCCNS(=O)(=O)c1ccc(C)cc1`, “inactive”.
As for `CCC(CC)C(C)CCOC(C)=O` (stereo not given), the Potency result was “inactive”.
The result for `OC12N=C(c3ccccc3)SC1Cc1cc(Cl)ccc12` (stereo not given) reads “inactive”; that for `O=C(/C=C/c1ccc(O)c(O)c1)O[C@@H](C(=O)O)[C@@H](OC(=O)/C=C/c1ccc(O)c(O)c1)C(=O)O`, “inactive”.
The result for `CCCCCCCC` reads “inactive”.
To `CC(C)CCOC(=O)/C=C/c1ccccc1` belongs “inactive”.
As to `CCN1C(=O)c2ccccc2C1Nc1ccc(OCCN2CCCCC2)cc1` (stereo not given), the Potency entry is “inactive”.
Take `C/C=C/C=C/COC(=O)C(C)C`: the Potency result was “inactive”.
Turning to `COc1ccc(-c2coc3cc(O)ccc3c2=O)cc1`, the Potency entry is “inactive”.
To `CCCCCCCC/C=C\CCCCCCCCN` belongs “inactive”; to `COc1cc(C)ccc1O`, “inactive”.
The result for `COC(=O)C1=C(C)NC(C)=C(C(=O)OCCN2CCN(C(c3ccccc3)c3ccccc3)CC2)C1c1cccc([N+](=O)[O-])c1` (stereo not given) reads “inactive”; that for `Sc1nc2ccccc2s1`, “inactive”; that for `O=C1OC2(c3ccc(O)cc3Oc3cc(O)ccc32)c2ccc(N=C=S)cc21`, “inactive”.
The result for `CC1=Nc2ccccc2C1(C)C` reads “inactive”; that for `CC(C)(C)NSc1nc2ccccc2s1`, “inactive”; that for `CCO[C@@H]1O[C@H](C(COCc2ccccc2)OCc2ccccc2)[C@H](OCc2ccccc2)[C@H]1O` (stereo not given in full), “inactive”.
For the molecule `C=Cc1cccc(C)c1`, the Potency result was “inactive”.
As to `Cc1nc2n(c(=O)c1CCN1CCC(c3noc4cc(F)ccc34)CC1)CCCC2`, the Potency result is “inactive”.
To `CCCCCCC1CCCC(=O)O1` (stereo not given) belongs “inactive”; to `CC(C(=O)O)c1ccc2c(c1)[nH]c1ccc(Cl)cc12` (stereo not given), “inactive”.
For the molecule `CCCCCCCCCCCCOCCOCCOCCOCCOCCOCCOCCOCCOCCO`, the Potency was 29.8 µM (active).
To `CCn1c2ccccc2c2cc([N+](=O)[O-])ccc21` belongs “inactive”.
As for `C1CCC(SSC2CCCCC2)CC1`, the Potency result is “inactive”.
To `O=C1CCc2cc(OCCCCc3nnnn3C3CCCCC3)ccc2N1` belongs “inactive”.
To `OC/C=C/CO` belongs “inactive”; to `CCN(CC)c1ccc2c(-c3ccc(S(=O)(=O)O)cc3S(=O)(=O)[O-])c3ccc(=[N+](CC)CC)cc-3oc2c1`, “inactive”.
The result for `CCCC(=O)OCOC(=O)C1=C(C)NC(C)=C(C(=O)OC)C1c1cccc(Cl)c1Cl` (stereo not given) reads “inactive”.
`CCCCCCCCCCCCCCCC[N+](C)(C)CC`: the Potency was 34.5 µM (active) and 23.7 µM (active).
The result for `Nc1ccc(Oc2ccc(Cl)cc2)cc1` reads “inactive”; that for `CCCC(=O)OCCc1ccccc1`, “inactive”.
The result for `CN1CCC[C@@H]1CCO[C@](C)(c1ccccc1)c1ccc(Cl)cc1` reads 21.1 µM (active).
